The values below come from ChEMBL document CHEMBL4513216, “Probing the Open Global Health Chemical Diversity Library for Multistage-Active Starting Points for Next-Generation Antimalarials” (ACS Infect Dis, 2020).

Hit rate of the full screen: of about 65,000 compounds, about 2,100 (3.2%) showed an effect of 50% or more. The median lay at about -52%. This is one part of a sample in which strong results are shown more often than they occur.

The assay concerns Plasmodium falciparum. Kind of assay: Screen against P. falciparum Asexual Blood Stage (ABS), at 5uM. The conditions noted are these: tested at 5 uM. It counts as functional, Dd2.
For `CCn1ccnc1CN1CCN(C(C)C(=O)NC2CCCC2)CC1` (stereo not drawn), the INHIBITION was found to be 51%.
For `CC1CCN(C(=O)CN2CC(c3nc(C4CC4)no3)C2)CC1`, the INHIBITION is -20.1%.
Next, `Cc1occc1C(=O)N1CCC2(CCN(Cc3ccccn3)C2=O)C1` (stereo not drawn): -30.7%; `COc1cccc(OCCNCc2ccccc2)c1`: 34.7%; `Nc1nc2cn(C3CCCC3)c(=O)c-2c[nH]1`: 69.9%.
On to `Cc1nc(C)n(CC2CCCCN2Cc2ncc(C(C)(C)C)o2)n1` (stereo not drawn), for which the INHIBITION is -43.5%.
Next, `Cc1cnn(CC2CCCN2Cc2nnc(C3CC3)n2C)c1` (stereo not drawn): -100%; `CC(NCCN1CCC(N(C)C)CC1)c1ccc(F)cc1N(C)C` (stereo not drawn): 58.1%; `Cc1cccc2c1ccn2CCC(=O)Nc1c2c(nn1C)CSC2`: -53.4%.
With `Cc1nc(CN2CCN(CCCc3nc4ccccc4o3)CC2)no1`, the INHIBITION is -77.4%.
The result for `O=C(C1CCCC1)N1C[C@@H](c2ccsc2)[C@@H]2CN(C3CCCC3)CC[C@@H]21` reads 54.7%; that for `CC(C)Nc1ncnc2c1CCN(C(=O)N1CCOCC1)CC2`, -114%; that for `CN1CC[C@H]2[C@H](C[C@@H](Cn3cncn3)N2c2nccs2)C1`, -37.1%.
The result for `CCc1ccc(NC(=O)CCN2CC(n3nc(C)cc3C)C2)cc1` reads -12.9%; that for `Cc1cc2c(N3CCC(N(C)Cc4nccs4)CC3)ncnc2s1`, -19.4%; that for `COc1ccc(F)c(F)c1CN1CC(=O)N(c2ccccc2C)CC1C` (stereo not drawn), 30.6%.
The result for `Cc1ccc(S(=O)(=O)N2CCC(O)(CN(C)C)C2)cc1` (stereo not drawn) reads 52%; that for `Cc1nc(CN2CCc3ncnc(C)c3CC2)cs1`, -152%; that for `COc1c(CNCC(O)c2ccccc2)c(C(C)C)nn1C` (stereo not drawn), 0.811%.
Take `CN1CCO[C@@H]2CN(S(=O)(=O)c3ccccc3)C[C@@H]2C1`: the INHIBITION is recorded as -17.9%.
On to `CC(C)CC(=O)Nc1cccc(CNCc2cccs2)c1`, for which the INHIBITION was -70.1%.
The result for `CC(C)C(=O)N1CCC2(CN(CC3CCCC3)C2)C1` reads -67.5%.
`Fc1cccnc1Oc1cc(F)c(CN2CCCC2)c(Cl)c1`: the INHIBITION was -49.5%.
The result for `COc1ccc(CNCCC(=O)N2CCc3sccc3C2)cc1O` reads 36.4%; that for `c1ccc2c(c1)N(CC1CCOC1)CC21CCN(c2cnccn2)CC1` (stereo not drawn), 69.9%.
With `CC(=O)N1CCCC1c1cccc(NCc2ccccc2F)n1` (stereo not drawn), the INHIBITION is on record as -133%.
For the compound `CNC(=O)Cc1ccccc1NC(=O)N[C@H]1c2ccccc2C[C@H]1O`, the INHIBITION was -69.7%.
Next, `Cc1ccc(C(F)(F)F)cc1C(=O)N[C@H]1CN(CCO)C[C@@H]1C1CC1`: 63.9%.
For `COCCCNC(=O)CN(C)C(C)c1nc(C(C)C)no1` (stereo not drawn), the INHIBITION is reported as -119%.
With `CCN1CCC(CNC(=O)c2cc(Cl)c[nH]2)CC1`, the INHIBITION was -108%.
Take `O=C(COCC1CC1)NCC(c1ccccc1)N1CCc2sccc2C1` (stereo not drawn): the INHIBITION is recorded as -122%.
The result for `COc1ccc(CN2CCCC(Nc3cccc(F)c3)C2)cc1O` (stereo not drawn) reads 63.3%; that for `Cc1c(Cc2ccccc2)c(O)nc2nc(N3CCOCC3)nn12`, -56.2%; that for `NC(=O)c1ccccc1Oc1cccc(C2CCCNC2)n1` (stereo not drawn), 55.8%.
Next, `COCCOCC(=O)NC1CCN(c2ccccn2)CC1`: -16.8%; `NC(=O)[C@@H]1CCCN1C(=O)c1cn(C/C=C/c2ccccc2)nn1`: -88.2%; `COc1ccc(CN2C[C@H]3CN(Cc4ccncc4)C(=O)[C@H]3C2)cc1`: -22.1%.
Next, `Cc1ccc(CN2CC[C@@]3(O)CCN(S(=O)(=O)N(C)C)C[C@H]3C2)cc1C`: 53.6%.
Turning to `N#Cc1cccnc1OC1CCN(S(=O)(=O)c2c(F)cccc2F)CC1`, the INHIBITION was found to be -88.3%.
The result for `COc1ccc(C2Nc3cc(Cl)ccc3C3=NCCN32)cc1OC` (stereo not drawn) reads 72.2%; that for `O=C(CN1CCCC1c1cccs1)N1CCc2sccc2C1` (stereo not drawn), 3.62%; that for `O=C(Nc1nccs1)NC1CCN(Cc2ccccc2)CC1`, 28.3%.
Next, `CNc1nc(C(=O)N2CCN(c3ccc(Cl)c(Cl)c3)CC2)cs1`: -3.09%; `CC(C)(C(=O)NCC(N)=O)c1ccccc1F`: -60.2%.
Take `CC1CCCN(CCCNC(=O)c2ccc(N(C)S(C)(=O)=O)cc2Cl)C1` (stereo not drawn): the INHIBITION is on record as -129%.
The result for `COCCOc1ccc(C(=O)N[C@@H]2CNCCC[C@H]2O)cc1` reads -9.34%; that for `Cc1cc(O)ncc1NS(=O)(=O)c1cccc(F)c1F`, -123%; that for `COc1ccccc1C(=O)N1Cc2cc(C)ccc2OCC1CN(C)C` (stereo not drawn), 60.8%.
For `CCCn1c(NCCc2ccccc2)nc2c(C)nn(C)c2c1=O`, the INHIBITION is listed as -42.9%.
As to `CCC1(CC)Cc2ccccc2-c2nc(NCCO)[nH]c(=O)c21`, the INHIBITION is on record as 1.11%.
Take `COCCOCC(=O)Nc1ccnn1-c1ccc(Cl)cc1`: the INHIBITION is on record as -100%.
On to `CCn1nc(C)c2nc(C(C)C)nc(NCCc3ccc(O)cc3)c21`, for which the INHIBITION is on record as -3.69%.
In the case of `Cn1ccnc1CNCCNc1ncc(Cl)cc1Cl`, the INHIBITION is reported as 41.8%.
